Screening data from PubChem.
EphB4 antag = EphB4-ephrin-B2 interaction antagonists, primary screen, biochemical, TNYL-RAW peptide probe, fluorescence polarization | AID 720, 2007 | 97,000 compounds, 0.15% hits | EphB4 LBD / TNYL-RAW-Alexa532 peptide | inhibition, % at 7 µM | Ephrin type-B receptor 4 (Homo sapiens), P54760;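 active = inhibition above the screen-wide mean inhibition plus 3 SD, cut at about 15% in these data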;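 note: 0% = DMSO wells and 100% = excess unlabeled TNYL-RAW peptide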
Target sequence (P54760 whole entry, looked up, the tested form may be a part): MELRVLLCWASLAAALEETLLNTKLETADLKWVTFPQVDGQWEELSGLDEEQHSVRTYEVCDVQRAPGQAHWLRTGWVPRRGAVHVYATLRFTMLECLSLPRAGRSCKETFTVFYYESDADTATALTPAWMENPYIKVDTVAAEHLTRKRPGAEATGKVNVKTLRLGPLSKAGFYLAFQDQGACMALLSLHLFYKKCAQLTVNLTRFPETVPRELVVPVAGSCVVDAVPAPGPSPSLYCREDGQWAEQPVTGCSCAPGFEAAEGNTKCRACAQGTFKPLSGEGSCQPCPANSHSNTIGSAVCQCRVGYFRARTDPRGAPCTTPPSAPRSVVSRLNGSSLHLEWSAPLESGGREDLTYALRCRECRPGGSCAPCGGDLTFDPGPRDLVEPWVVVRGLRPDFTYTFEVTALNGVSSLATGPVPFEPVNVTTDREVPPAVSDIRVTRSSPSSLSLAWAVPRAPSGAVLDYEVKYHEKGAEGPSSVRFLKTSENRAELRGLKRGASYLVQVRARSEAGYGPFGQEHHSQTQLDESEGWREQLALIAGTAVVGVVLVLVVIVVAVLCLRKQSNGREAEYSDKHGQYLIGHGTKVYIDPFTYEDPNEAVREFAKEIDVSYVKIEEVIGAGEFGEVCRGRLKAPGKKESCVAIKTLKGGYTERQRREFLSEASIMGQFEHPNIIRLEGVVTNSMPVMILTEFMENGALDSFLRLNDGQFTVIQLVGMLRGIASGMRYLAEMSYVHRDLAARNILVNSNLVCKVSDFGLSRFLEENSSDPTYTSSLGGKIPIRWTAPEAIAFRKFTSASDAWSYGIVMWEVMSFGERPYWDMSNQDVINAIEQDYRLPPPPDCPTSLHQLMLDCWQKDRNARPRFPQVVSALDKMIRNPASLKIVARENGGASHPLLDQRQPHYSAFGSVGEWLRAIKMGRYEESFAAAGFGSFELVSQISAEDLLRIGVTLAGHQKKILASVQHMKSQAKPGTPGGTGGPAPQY
NFkB transloc inh = inhibitors of IL-1B driven NFkB p65 nuclear import, primary screen, imaging, HUVEC, IL-1B stimulus, high-content imaging | 94,000 compounds, 0.43% hits | inhibition, % at 2 µM | HUVEC IL-1B NFkB p65 nuclear translocation imaging | AID 796, 2007;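 active = inhibition above about 30% together with a positive call from visual inspection of the well image, limit read from the data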;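 note: nuclear over cytoplasmic p65 intensity ratio measured by imaging; 0% = IL-1B stimulated DMSO wells and 100% = unstimulated DMSO wells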
IL1B NFkB pot = enhancers of NFkB p65 translocation in HUVEC – imaging, IL-1B stimulus, high-content imaging, primary screen | 94,000 compounds, 0.3% hits | AID 819, 2007 | activation, % at 2 µM | HUVEC IL-1B NFkB p65 nuclear translocation imaging;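 active = activation above 40%, about the mean plus 3 SD, also judged a hit on visual image review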;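 note: percent activation is computed from the nuclear over cytoplasmic p65 intensity ratio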
IL1B cytotox = cytotoxicity in IL-1B stimulated HUVEC, primary screen, cytotoxicity control for IL-1B NFkB translocation project, imaging, Hoechst nuclear count, IL-1B stimulus. HUVEC cell count loss. cell count reduction, % at 2 µM. 94,000 compounds, 0.41% hits;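 active = cell count reduction more than 3 SD above the screen-wide mean, cut at about 70% in these data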;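 note: normalized per plate to untreated control cells as the no-loss baseline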
Calb biofilm kill = clotrimazole potentiators killing Candida biofilms, primary screen, with clotrimazole, Alamar Blue. 85,000 compounds, 0.14% hits. inhibition, % at 6 µM. C. albicans biofilm + clotrimazole;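 active = inhibition above 20%; inactive = inhibition below 20%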;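 note: preformed 24 hr biofilms exposed to compound for 48 hr; 0% = biofilm without compound and 100% = blank killed by clotrimazole plus chlorhexidine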
* marks the source's active call; other numbers are inactive results; . = no result shown. Rows were chosen to be rich in hits. Some 1.1% of all compounds tested hit in one or more screens of this group.

SMILES | EphB4 antag | NFkB transloc inh | IL1B NFkB pot | IL1B cytotox | Calb biofilm kill
Cc1oc2cc3c(C(=O)N4CCN(c5ccccc5)CC4)c(C)oc3cc2c1C(=O)N1CCN(c2ccccc2)CC1 | 4 | -3 | 3 | 1 | 11
CCc1nnc(NC(=O)C2CCCN2S(=O)(=O)c2ccc(F)cc2)s1 (stereo not given) | 1 | -1 | 1 | -18 | 10
Cc1cc(C)cc(CC(Cc2nc3ccccc3[nH]2)c2nc3ccccc3[nH]2)c1 (stereo not given) | -8 | 0 | 0 | -32 | .
Cc1noc(C)c1S(=O)(=O)N1CCC(C(=O)N2CCC(N3CCCCC3)CC2)CC1 | . | -3 | 3 | -10 | 22*
O=C(CCC1CCCCC1)Nc1c2c(nn1-c1ccc(F)cc1)CS(=O)C2 (stereo not given) | 2 | 5 | -5 | 76* | 6
O=C(NCCCN1CCN(c2cccc(Cl)c2)CC1)c1cccc(N2CCCC2=O)c1 | 3 | -46 | 46* | -19 | 5
CCOC(=O)N1CCC(NC(=O)C2CCN(C(=O)N3CC(C)Oc4ccccc43)CC2)CC1 (stereo not given) | 1 | -9 | 9 | -7 | 10
O=C(NCSc1ccnc(SCNC(=O)c2ccc(F)cc2)n1)c1ccc(F)cc1 | 2 | -1 | 1 | 2 | .
CCC(=O)Nc1ccccc1C(=O)NC1CCCCC1 | -2 | -8 | 7 | 1 | 4
Cc1nc2ncnn2c(C)c1CCC(=O)N1CC(C)CC(C)C1 (stereo not given) | 4 | . | . | . | 1
COc1ccc(NC(C)c2cc(Cl)ccc2O)cc1 (stereo not given) | -2 | 8 | -8 | -12 | 6
Cc1nccn1CC(O)Cn1c2ccccc2c2ccccc21 (stereo not given) | -2 | -46 | 46* | -23 | 6
CCCC(=O)Nc1c2c(nn1-c1ccc(C)cc1C)CSC2 | 10 | 15 | -15 | 83* | 5
CCOC(=O)N1CCN(C(=O)CSc2nc3c(cnn3-c3ccc(Cl)cc3)c(=O)[nH]2)CC1 | . | . | . | . | 20*
COc1ccc(-n2ncc3c(SCC(=O)N4CCN(c5ccccc5OC)CC4)ncnc32)cc1 | -4 | 2 | -2 | -23 | -4
CCOc1ccc(-c2nnc3sc(COc4ccc(Cl)cc4)nn23)cc1 | -6 | -18 | 18 | -68 | 0
CCc1nnc(-n2nc(C)cc2-c2ccccc2)n1N | 2 | 98* | -97 | 95* | 3
O=C(CN(Cc1ccc(F)cc1)C(=O)C1CSC(=O)C1)NC1CCCCC1 (stereo not given) | 3 | -8 | 8 | -7 | .
COC(=O)c1c(N2C(=O)CCC2=O)sc2c1CCCC2 | 7 | -13 | 13 | -7 | 10
Clc1ccccc1Sc1cnc2ccccc2n1 | -3 | 36* | -36 | -10 | 4
O=C(Nc1ccccn1)NC12CC3CC(CC(C3)C1)C2 | -3 | -20 | 20 | -23 | 7
O=C(NCCc1ccncc1)C(F)(F)F | -3 | 72* | -72 | -40 | 2
Cc1ccc(-n2nnc3c(=O)n(CC(=O)N4CCCC4)cnc32)cc1 | -3 | . | . | . | 6
CCCCNC(=O)C1CCCN1C(=O)Nc1ccccc1 (stereo not given) | -3 | -15 | 15 | -9 | 5
CCC1CCCCN1CCCNC(=O)CC1Oc2ccc(C)cc2NC1=O (stereo not given) | . | . | . | . | 6
SMILES | EphB4 antag | NFkB transloc inh | IL1B NFkB pot | IL1B cytotox | Calb biofilm kill
CCc1nnc(NC2=NCCC2)s1 | -3 | -10 | 10 | 24 | 6
CCOCCc1nnc(NC(=O)COC)s1 | -10 | 1 | -1 | 84* | 9
c1ccc(-n2c(Cc3cn4ccsc4n3)nnc2N2CCOCC2)cc1 | -3 | 6 | -6 | -2 | 5
COc1ccc(-c2nc(C#N)c(NCC3CCCO3)o2)cc1 (stereo not given) | 5 | -7 | 7 | -34 | -7
O=C1c2cccc3c([N+](=O)[O-])ccc(c23)C(=O)N1c1ccc(Cl)cn1 | -2 | 30* | -30 | 83* | .
c1cc2c(cc1Nc1nc(-c3ccc4c(c3)OCO4)cs1)OCCO2 | -2 | -12 | 12 | -49 | 7
CCOc1cc(N2CCOCC2)c(OCC)cc1NC(=O)CSc1cccc[n+]1[O-] | -1 | -70 | 70* | -13 | 7
Cc1ccc(S(=O)(=O)N(C)c2cc(S(=O)(=O)N3CCC(C)CC3)c(C)cc2C)cc1 | -8 | -21 | 21 | 94* | .
CCCCCNC(CC(=O)Nc1ccc(OC)cc1)C(=O)O (stereo not given) | . | . | . | . | 10
CCN(CC)c1ccc(-c2nn3c(-c4ccccc4OC)nnc3s2)cc1 | -1 | 29 | -29 | 71* | 5
O=C(COC(=O)Cn1cnc2ccccc21)NCCc1ccc(Cl)cc1 | 0 | -4 | 4 | -15 | 3
CN1C(=O)CS(=O)c2ccc(C(=O)NCCC3=CCCCC3)cc21 (stereo not given) | 1 | 14 | -14 | 11 | 21*
CCOc1cc(NS(=O)(=O)c2ccc(OC)cc2)c(OCC)cc1NC(=O)c1ccco1 | 1 | -16 | 16 | -11 | 4
Cc1cc(C)nc(SCNC(=O)c2ccccc2)n1 | -4 | -21 | 21 | 81* | .
O=C(Nc1ccc(NC(=S)NC(=O)c2ccccc2Cl)cc1)c1cccc(Cl)c1 | 7 | 6 | -6 | 10 | .
COc1cccc(N2CCN(Cc3coc4c(Cl)cc(Cl)cc4c3=O)CC2)c1 | . | . | . | . | -1
COc1ccc2c(c1)[nH]c(=O)c1sc3ccccc3c12 | -8 | . | . | . | .
COCCCNC(=O)c1nc2c(nnn2Cc2cc(C)ccc2C)c(=O)[nH]1 | -1 | -41 | 41* | 93* | 7
C/C(=N\O)c1ccc(N2C(=O)C3CC=C(Cl)CC3C2=O)cc1 (stereo not given) | -3 | 5 | -5 | 92* | .
O=C(CSc1nnc(-c2ccccc2)n1Cc1ccco1)NCc1ccc2c(c1)OCO2 | -2 | -59 | 59* | 8 | 5
COc1ccc2sc3c(=O)[nH]c4ccccc4c3c2c1 | -6 | -43 | 43* | -40 | .
Cc1ccccc1Cn1c(-c2cncs2)nc2ccccc21 | 3 | 1 | -1 | 17 | 6
Cc1ccccc1CS(=O)(=O)c1nnc([C@H](Cc2ccccc2)NC(=O)OC(C)(C)C)o1 | 4 | 5 | -5 | -3 | 6
COC(=O)C1=C(C)N(C)C(=O)NC1c1ccccc1 (stereo not given) | 6 | -47 | 47* | -4 | 8
COc1ccc(NC(=O)/C(Cl)=C(/Cl)S(=O)(=O)Cc2ccccc2)cn1 | -3 | -68 | 68* | -3 | 5
Cc1ccc(-n2ncc3c(=O)n(CC(=O)N4CCCCCC4)cnc32)cc1 | 16* | -5 | 5 | 2 | 4
O=C(O)CSc1nnc(-c2ccccc2)o1 | 2 | . | . | . | 2
CCCCCCC1CCC(C(=O)NC(CCSC)C(=O)NC(C(=O)OC)C(C)C)CC1 (stereo not given) | 1 | -21 | 21 | 5 | 37*
COCCCNC(=O)Cn1nnc(-c2ccc(NC(=O)c3ccccc3OC)cc2)n1 | -6 | -17 | 17 | -11 | -1
Cc1nc(-c2ccccc2)sc1C(=O)CSc1ccc(F)cc1 | 1 | 36* | -36 | -21 | .
